High-throughput results as filed in PubChem BioAssay.
LEDGF integ inh = blocks HIV-1 LEDGF/p75-dependent DNA integration. AID 743269. inhibition, % at 3.7 µM. TR-FRET IN-LEDGF/p75 DNA integration, Eu/Cy5. 370,000 tested, 0.64% active;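 active means inhibition above the screen-wide mean plus 3 SD, cut at about 13% in these data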;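 further: signal is the Cy5 over europium emission ratio at 671 and 618 nm; 0% = plate median of compound wells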
UHRF1 MBD2 ctr = human UHRF1 methylated DNA binding inhibitors. Q96T88. UHRF1 binding to methylated oligo, TR-FRET. inhibition, % at 4.4 µM. 370,000 tested, 0.75% active; in the data active means inhibition above about 21%;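 further: UHRF1 SRA domain binding a hemimethylated CpG hairpin DNA probe; 0% = median of test compound wells and 100% = reference inhibitor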
PRMT1 inh = inhibitors of human PRMT1 | 370,000 tested, 1.3% active | Q99873 | inhibition, % at 2.79 µM | recombinant PRMT1, activity-based probe fluorescence polarization;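 active means inhibition above about 21% made by adding two undisclosed values, limit read from the data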
Target sequence (Q99873 whole entry, looked up): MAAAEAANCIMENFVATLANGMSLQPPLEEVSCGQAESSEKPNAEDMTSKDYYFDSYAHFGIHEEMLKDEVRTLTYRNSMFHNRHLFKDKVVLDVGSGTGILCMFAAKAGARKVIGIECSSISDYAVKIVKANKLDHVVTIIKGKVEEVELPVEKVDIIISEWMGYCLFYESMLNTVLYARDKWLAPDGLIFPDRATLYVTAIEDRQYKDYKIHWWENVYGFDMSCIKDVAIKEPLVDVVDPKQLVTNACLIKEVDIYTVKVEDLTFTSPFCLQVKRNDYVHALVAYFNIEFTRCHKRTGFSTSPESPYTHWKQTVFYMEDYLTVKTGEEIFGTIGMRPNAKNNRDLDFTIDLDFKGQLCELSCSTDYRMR
ABHD5 PLIN5 PPI = blocks binding of human ABHD5 to perilipin-5. Split G. princeps luciferase complementation, luminescence, 4 h. inhibition, % at 4 µM. 360,000 tested, 0.78% active. AID 602281;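 active means inhibition above the mean inhibition across every tested compound plus 3 SD, cut at about 22% in these data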;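 further: 0% = DMSO only wells and the 100% control is not disclosed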
MBD2 DNA inh = MBD2-methylated oligo binding inhibition. Q9UBB5. 370,000 tested, 0.31% active. inhibition, % at 4.4 µM. TR-FRET, MBD2 binding to methylated oligonucleotide; in the data active means inhibition above about 13%
rCAG RNA binder = molecules binding r(CAG) RNA repeats; r(CAG) RNA repeat, TO-PRO-1 dye displacement fluorescence; inhibition, % at 3 µM; 370,000 tested, 1.3% active; AID 651821;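 active means inhibition above the plate cutoff, the mean of all test compounds on that plate plus 3 SD, cut at about 35% in these data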;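 further: 0% = DMSO alone and 100% = 100 µM mitoxantrone as full dye displacement; higher means more dye released from RNA so lower well fluorescence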
rCAG binder conf = r(CAG) RNA repeat binding, confirmation. inhibition, % at 3 µM. TO-PRO-1 dye displacement fluorescence. 4,300 tested, 70% active. shares compounds with rCAG RNA binder. AID 652065;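 active means inhibition above a per-plate cutoff, the mean inhibition of sample wells plus 3 SD, cut at about 35% in these data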;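 further: loss of TO-PRO-1 fluorescence as compound displaces dye from 1x1 AA loop RNA; 0% = DMSO only wells and 100% = 100 µM mitoxantrone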
dCAG dye counter = DNA CAG dye complex inhibition counter-screen. d(CAG) DNA oligo TO-PRO-1 dye displacement, fluorescence. shares compounds with rCAG RNA binder. AID 652068. inhibition, % at 3 µM. 4,300 tested, 94% active;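 active means inhibition above its plate's cutoff, the mean test-well inhibition plus 3 SD, cut at about 4.8% in these data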;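 further: 0% = DNA dye mix with DMSO and 100% = 100 µM mitoxantrone; hits displace the dye from DNA and so lower well fluorescence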
PRMT1 inh conf = confirmation of human PRMT1 inhibitors; shares compounds with PRMT1 inh; recombinant His-PRMT1, activity-based probe fluorescence polarization; inhibition, % at 2.79 µM; 3,300 tested, 42% active; AID 687036;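 active means mean inhibition across replicates above the hit cutoff derived for the earlier primary screen, cut at about 22% in these data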
UHRF1 DNA bind = inhibits human UHRF1 binding to methylated oligonucleotide, MBD2 counter-screen. shares compounds with MBD2 DNA inh. TR-FRET. inhibition, % at 4.4 µM. 1,000 tested, 25% active; in the data active means inhibition above about 21%;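 further: UHRF1 SRA domain binding a labeled hemimethylated CpG hairpin DNA; 0% = vehicle only and 100% = reference inhibitor with vehicle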
MBD2 confirm = MBD2-DBD methyl-DNA binding inhibition, TR-FRET confirmation. inhibition, % at 4.4 µM. shares compounds with MBD2 DNA inh. TR-FRET MBD2-DBD binding to methylated oligonucleotide. 1,000 tested, 26% active. AID 720531
IN multimer act = counter-screen for LEDGF/p75 integration inhibitors: HIV-1 integrase multimerization activators; shares compounds with LEDGF integ inh; TR-FRET HIV-1 integrase multimerization, biochemical; activation, % at 7.7 µM; 2,000 tested, 17% active; AID 1053131; in the data active means activation above about 8.9%
TR-FRET interf = optically interferes with TR-FRET readout in LEDGF counter-screen; TR-FRET optical interference counterscreen, HIV-1 IN multimerization; 2,000 tested, under 10 active; AID 1053135; inhibition, % at 7.7 µM; shares compounds with LEDGF integ inh;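 active means inhibition above the mean over all tested compounds plus 3 SD, which no compound reached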;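 further: 0% = integrase with antibodies and DMSO and 100% = antibodies without integrase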
IN-LEDGF confirm = LEDGF/p75-dependent HIV-1 integration inhibition, confirmation. shares compounds with LEDGF integ inh. TR-FRET LEDGF/p75-dependent HIV-1 integration, biochemical. AID 1053136. inhibition, % at 3.7 µM. 2,000 tested, 36% active
The depositor's hits bear a star; · = not tested or not shown. An excerpt weighted towards active compounds, which were near 4.1% of everything screened. Unless noted, no stated cut-off is given here; in the data, active means inhibition above about 14%; inactive means the rest.

SMILES	LEDGF integ inh	UHRF1 MBD2 ctr	PRMT1 inh	ABHD5 PLIN5 PPI	MBD2 DNA inh	rCAG RNA binder	rCAG binder conf	dCAG dye counter	IN multimer act	TR-FRET interf	IN-LEDGF confirm	others
COC(=O)C1CN(Cc2cn(Cc3ccc(F)cc3)nn2)CCS(=O)(=O)N1Cc1ccc(OC)cc1 (centres undefined)	5	13	0	·	5	-1	·	·	·	·	·
Brc1ccc(-c2nn3c(-c4ccccn4)nnc3s2)o1	5	-2	8	2	-1	12	·	·	·	·	·
Cc1ccc(-c2nn(-c3cccc(F)c3)cc2CN2CCN(c3ccccn3)CC2)o1	1	-1	7	2	-2	1	·	·	·	·	·
COC(=O)C1=C(C)N(Cc2ccccc2C(F)(F)F)C(=NCc2ccc(C(F)(F)F)cc2)NC1c1ccccc1 (centres undefined)	-6	1	0	·	0	2	·	·	·	·	·
COC(=O)c1ccc(C)c(NC(=O)CSc2sc3c(O)cc(=O)[nH]c3c2C#N)c1	14*	51*	49*	-9	14*	61*	45*	20*	20*	-98	36*	PRMT1 inh conf=10;UHRF1 DNA bind=22*;MBD2 confirm=9
Cc1ccc(S(=O)(=O)N2CCN(C(=O)COC(=O)CCc3ccccc3)CC2)c(C)c1	-3	13	2	1	7	0	·	·	·	·	·
COc1ccc(NC(=O)Nc2cccc(OC)c2)cc1	-3	1	0	-5	-1	0	·	·	·	·	·
CCS(=O)(=O)C1=NN2C(=N)/C(=C\c3ccc(SCc4ccco4)o3)C(=O)N=C2S1	43*	38*	30*	7	6	85*	89*	70*	15*	-53	53*	PRMT1 inh conf=21
C=CCN1CCc2nc(N)sc2CC1	14*	4	61*	-10	12	9	·	·	0	-2	3	PRMT1 inh conf=11
CCOC(=O)N1CCN(C(=O)C[C@H]2C[C@@]3(C(=O)OC)C(=C[C@H](C(C)(C)C)O[C@@H]3C)N(Cc3ccco3)C2=O)CC1	2	1	-2	·	-1	-1	·	·	·	·	·
Cc1cc(SCC(=O)c2ccc(O)c(O)c2)n2nc(C)c(-c3ccccc3)c2n1	17*	-3	3	4	-1	50*	67*	33*	0	2	12
COc1ccccc1-c1cccc2c3c([nH]c12)[C@@H]1C[C@H]2[C@@H](CN1CC3)[C@H](C)ON2C	1	1	1	·	4	5	·	·	·	·	·
O=C(N/N=C/c1ccc(F)cc1)c1cc(-c2ccco2)nc2ccccc12	15*	28*	4	3	19*	45*	47*	30*	24*	-118	48*	UHRF1 DNA bind=52*;MBD2 confirm=36*
COc1ccc(N(C)S(=O)(=O)c2cccc(C(=O)N3CCN(c4ccccc4)CC3)c2)cc1	-3	-1	-1	-5	0	0	·	·	·	·	·
O=[N+]([O-])c1cc2cccnc2c2ncccc12	-6	1	-1	-5	-2	-1	·	·	·	·	·
COc1ccc(N2CCN(C(=O)CN(c3ccccc3)S(=O)(=O)c3ccc(OC)cc3)CC2)cc1	3	-1	-4	-10	4	-2	·	·	·	·	·
